Cruzain inh noDet – qHTS Assay for Promiscuous and Specific Inhibitors of Cruzain (without detergent) | AID 1476, 2009 | Potency, µM, for inactives: max response, negative = inhibition, usual class: inhibitors | 200,000 compounds, 2.3% hits | purified cruzain, Z-FR-AMC fluorescence, no detergent | Cruzipain (Trypanosoma cruzi), P25779;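 note: plate controls were enzyme without inhibitor for no effect and buffer without enzyme for full effect; nearly all actives have a fitted effect of over 40% in size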
Target sequence (P25779 123-467 limits assumed): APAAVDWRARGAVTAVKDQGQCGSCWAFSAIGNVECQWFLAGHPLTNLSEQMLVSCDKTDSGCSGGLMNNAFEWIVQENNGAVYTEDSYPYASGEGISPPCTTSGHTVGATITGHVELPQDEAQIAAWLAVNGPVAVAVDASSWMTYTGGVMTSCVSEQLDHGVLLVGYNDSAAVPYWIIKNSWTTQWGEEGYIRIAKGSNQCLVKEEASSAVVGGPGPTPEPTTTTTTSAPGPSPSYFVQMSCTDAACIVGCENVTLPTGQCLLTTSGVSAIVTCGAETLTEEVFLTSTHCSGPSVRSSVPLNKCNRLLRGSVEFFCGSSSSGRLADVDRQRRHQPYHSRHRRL
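Purified cruzain at 1.5 nM, pre-incubated 15 min with compound at room temperature in 100 mM sodium acetate pH 5.5, 5 mM DTT, 0.00005% Triton X-100. Reaction started with 2 uM Z-FR-AMC; AMC fluorescence increase over 60 s gives rate.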
Cruzain Triton – qHTS Assay for Promiscuous and Specific Inhibitors of Cruzain (with detergent); 200,000 compounds, 0.43% hits; Cruzipain (Trypanosoma cruzi), P25779; AID 1478, 2009; purified cruzain, Z-FR-AMC fluorescence, 0.01% Triton; Potency, µM, without a hit: max response, negative = inhibition, actives largely listed as inhibitors;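 note: plate controls were neutral wells for no effect and buffer without enzyme for full effect; nearly all actives have a fitted effect of over 40% in size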
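In this qHTS format, compounds are incubated with 1.5 nM cruzain for 15 min at room temperature before 2 uM Z-FR-AMC is added. Release of AMC is followed at 360/450 nm, and progress is taken as the 60 s fluorescence difference.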
* = called active by the depositor; ? = inconclusive; ! = not confirmed by another sample. This is a sample that favours compounds with a hit; in the whole collection about 2.6% have one here. Calls come from the whole dose curve; as a rule, active = well fitted curve in the direction sought with a large enough effect; inconclusive = small, poorly fitted or top-dose-only effect, or another doubt; inactive = no such curve, though single readings can be large; an effect the other way counts as inactive or inconclusive. Potency is the fitted concentration of half-maximal effect.

SMILES	Cruzain inh noDet	Cruzain Triton
CCc1ccc(N2C(=O)CSC23C(=O)N(Cc2ccc(C)cc2)c2ccccc23)cc1 (stereo unspecified)	-26%	-9%
O=C(Nc1ccc(Cl)cc1)c1ccc2c(c1)N(Cc1ccccc1)C(=O)c1ccccc1S2(=O)=O	?	-7%
COc1ccc(C=C(c2ccc(OC)cc2)c2ccc(OC)cc2)cc1	13µM*	-22%
Cn1c(=O)c2c(nc(CN3CCC(C(N)=O)CC3)n2Cc2c(Cl)cccc2Cl)n(C)c1=O	-1%	5%
Cc1ccn2c(=O)cc(COc3cccc(NC(=O)Nc4cccc(Cl)c4C)c3)nc2c1	13%	2%
COC(=O)c1c(NC(=O)CSc2nc3ccccc3c(=O)n2-c2ccccc2)sc(C)c1C	13µM*	-3%
CC(OC(=O)CNC(=O)c1ccccc1F)C(=O)Nc1nc(-c2ccccc2)cs1 (stereo unspecified)	7.9µM*	7.9µM*
COc1ccccc1C(=O)ON=C1c2ccccc2-c2ccccc21	?	-7%
O=c1cc(O)nc(SCc2ccccc2)[nH]1	-26%	-4%
Cc1ccccc1NC(=O)CSc1ccc(-c2ccco2)nn1	2%	-3%
CCOc1ccc(C(=O)Nc2ccc(-n3nncc3-c3ccccc3)cc2)cc1OCC	16%	-5%
COc1ccc(/C=N/Nc2nc(N3CCCC3)nc(N3CCCC3)n2)cc1O	-5%	-4%
c1csc(CN2CCOCC2)c1	2%	2%
CCCn1c(=O)sc2cc(NC(=O)c3ccccc3Cl)ccc21	-5%	-7%
N#Cc1c(N)sc(=S)c2c1CCN(Cc1ccccc1)C2	13µM*	28µM*
Cc1ccc(C#N)c(=O)n1CC(=O)Nc1ccccc1C(F)(F)F	7%	-5%
CC(C)N(C(=O)COC(=O)CNC(=O)c1ccc(Br)cc1)c1ccccc1	16µM*	16µM*
Cc1cc(N)ccc1N1CCCC1	16µM*	?
CCCCOCCCNC(=O)Cc1cccs1	-1%	2%
CC(C)Cn1c(-c2ccco2)csc1=Nc1cccnc1	13µM*	16µM*
O=C(Nc1ccc2nc(-c3ccco3)c(-c3ccco3)nc2c1)N1CCN(c2ccccn2)CC1	2.5µM*	14µM*
C(=N\Nc1nc2ccccc2s1)/c1ccc2c(c1)OCO2	-4%	-1%
O=C(O)c1cc2ccc3ccccc3c2oc1=O	25µM*	?
Cc1ccnc(N2CCCC(C(=O)NCc3cccs3)C2)n1 (stereo unspecified)	-4%	-3%
Cc1[nH]c2ccccc2c1/C=C/c1nc2ccccc2c(=O)n1-c1ccc([N+](=O)[O-])cc1	25µM*	1%
SMILES	Cruzain inh noDet	Cruzain Triton
Cc1ccc(-c2nnn(CC(=O)NC3CCN(Cc4ccccc4)CC3)n2)cc1	9%	-3%
COC(=O)CN(C#N)c1nc(OC)nc(N(C)C)n1	20µM*	28µM*
Cc1ccc(NC(=O)Cn2c(=O)n(CCCCCC(=O)NCc3ccc(F)cc3)c(=O)c3sccc32)c(C)c1	0%	-2%
Cc1cc(C)n(C(=O)CNC(=O)C(c2ccccc2)c2ccccc2)n1	?	-1%
COc1ccc(/C=N\N=C2/SC(CC(=O)O)C(=O)N2c2ccc(O)cc2)cc1OC (stereo unspecified)	7%	-7%
CSc1ccccc1NC(=S)Nc1ccccc1C(F)(F)F	6%	-2%
CCOC(=O)c1ccc(NC2c3ccccc3C(=O)N2c2cccnc2)cc1 (stereo unspecified)	12%	-3%
O=C(CS(=O)CC(=O)N(c1ccccc1)C(C(=O)NC1CCCCC1)c1ccco1)Nc1ccc(F)cc1 (stereo unspecified)	-25%	1%
COC(=O)c1sccc1NC(=O)c1cc(-c2cccc(C)c2)nc2ccccc12	10µM*	0%
Cc1ccc(-c2nn(-c3cc(Cl)ccc3[N+](=O)[O-])c(=O)c3ccccc23)cc1C	13µM*	0%
Cc1nc2cccnc2n1-c1cccc(C(=O)NCCc2ccc(Cl)cc2)c1	-2%	-4%
N#Cc1ccccc1-c1nc(NCCN2CCOCC2)c2ccccc2n1	-8%	-1%
Cc1ccc(S(=O)(=O)C(CNC(=O)C(=O)NCc2ccc(Cl)cc2)c2cccs2)cc1 (stereo unspecified)	-20%	-3%
C=Cc1ccc(Cn2c(=O)n(-c3cccc(C)c3)c(=O)c3c2c2cc(C)ccc2n3C)cc1	25µM*	-18%
N#Cc1c(NC(=O)CSc2ncnc3sccc23)oc(-c2ccco2)c1-c1ccco1	25µM*	-12%
COc1ccccc1Nc1nc(-c2ccc(F)cc2)c2c(n1)-c1ccccc1OC2	10µM*	-5%
Clc1ccc(CSc2nnc(NC3=NCCCCC3)s2)cc1	-5%	-3%
CCCc1nnc2n1N=C(c1ccc(-c3cc(Cl)ccc3Cl)o1)CS2	16µM*	-3%
CCc1cc2cc3c(cc2nc1SCC(=O)Nc1nccs1)OCO3	20µM*	1%
O=C(Nc1nnc(CCS(=O)(=O)c2ccc(Br)cc2)s1)c1ccc([N+](=O)[O-])cc1	5µM*	5%
CCCOc1c(Cl)cc(C(=O)Nc2ccc3c(c2)OCO3)cc1OCC	-16%	-7%
CC[C@@H]1C(c2cccc(C)c2)=NN(c2ccccc2)[C@H]1C(=O)N1CCOC1=O	3%	1%
Cc1cc(C)n2nc(-c3cnn(C)c3C(F)(F)F)cc2n1	-1%	5%
CCc1ccc(NC(=O)Cc2c(C(=O)O)c(C)cn2C)cc1	-16%	2%
COCC(=O)OCC(=O)Nc1cc(C)c(C)cc1[N+](=O)[O-]	4%	-2%
SMILES	Cruzain inh noDet	Cruzain Triton
O=C(O)CC[C@@]1(c2ccccc2)NC(=O)NC1=O	5%	-1%
CC(C)CSc1nc2c(c(=O)[nH]c(=O)n2C)n1CC(O)COc1cccc2ccccc12 (stereo unspecified)	?	-2%
COCCCNc1nc2c(-c3ccccc3)nnn2c2ccccc12	3%	0%
O=C(NCCOc1ccccc1)c1cc(C(=O)NCCOc2ccccc2)cc([N+](=O)[O-])c1	-2%	-5%
COC(=O)c1ccccc1CCC(C)=O	4%	-3%
O=[N+]([O-])c1cccc(-c2ccc(C(=S)N3CCN(c4ccc(F)cc4)CC3)o2)c1	25µM*	-24%
Cc1cc(NC(=O)c2cc(-c3ccc(C)s3)nc3ccccc23)no1	-1%	-8%
CCc1nn(CC(=O)NCC(C)c2ccccc2)c(=O)c2cc3c(OC)cccc3n12 (stereo unspecified)	12%	0%
Cc1ccc(Nc2nc(Nc3ccc(C)cc3)nc(SC3=NCCS3)n2)cc1	25µM*	2%
CCOc1ccccc1N1Cc2cc(C)c(C)cc2C1	25µM*	3%
O=C(c1ccccc1)N1CCn2c(nc3ccccc32)C1	-8%	0%
Cc1ccc2c(CC(=O)Nc3ccc(S(=O)(=O)N4CCCCC4)cc3)coc2c1	25µM*	-7%
CC1CC(C)CN(C(=O)c2ccc3c(c2NCCO)C(=O)c2ccccc2C3=O)C1 (stereo unspecified)	?	-8%
Cc1cc(C(=O)CSc2nnc(N)s2)c(C)n1CCc1ccc(Cl)cc1	?	-1%
Cc1ccc(S(=O)(=O)c2nc(-c3ccccc3F)oc2NCc2ccccc2)cc1	0%	-2%
O=C(CSc1nc2ccccc2o1)Nc1ccc(Cl)cc1	2%	-1%

Screens from PubChem BioAssay.
